Out of some 16,000 compounds screened, about 5,800 (36%) were called active. Inconclusive results (about 23%) are left out. The call rests on the fitted dose curve; in most records, active means well fitted curve in the direction sought with a large enough effect; inconclusive means small, poorly fitted or top-dose-only effect, or effect the other way; inactive means no such curve, though single readings can be large or run the other way. This is one part of the list.
molecular target: Cytochrome P450 2C19 (Homo sapiens) (UniProt P33261); experiment: Cytochrome panel assay with activity outcomes; conditions: recombinant CYP, pro-luciferin dealkylation, luminescence, p450-cyp2c19; series mostly up to 57.1 µM; activity, negative = inhibition: at the top concentration
On the % scale 0 is the no-effect control and ±100 the full control effect.

Cytochrome P450 2C19 (Homo sapiens), sequence (P33261 whole entry, looked up): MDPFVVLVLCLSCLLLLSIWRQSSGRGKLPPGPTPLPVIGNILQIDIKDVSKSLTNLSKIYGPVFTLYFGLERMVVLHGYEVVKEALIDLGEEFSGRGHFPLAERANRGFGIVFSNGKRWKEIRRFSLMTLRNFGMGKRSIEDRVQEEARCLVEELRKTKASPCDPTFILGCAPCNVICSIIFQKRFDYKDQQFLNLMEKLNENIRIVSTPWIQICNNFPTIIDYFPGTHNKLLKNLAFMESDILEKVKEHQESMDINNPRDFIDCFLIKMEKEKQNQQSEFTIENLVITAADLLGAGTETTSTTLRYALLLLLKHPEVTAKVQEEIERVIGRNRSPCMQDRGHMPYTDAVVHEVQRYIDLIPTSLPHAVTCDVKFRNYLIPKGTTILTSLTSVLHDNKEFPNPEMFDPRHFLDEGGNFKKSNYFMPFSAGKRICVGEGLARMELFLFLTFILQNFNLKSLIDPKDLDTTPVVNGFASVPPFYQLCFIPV

Q: `CCC/C=C(\CCC)C(NS(=O)(=O)c1cccs1)c1ccc(C(=O)OC)cc1` (stereo not drawn) was tested. Which AC50 did it give?
A: Its AC50 is 0.794 µM (active).

Q: How did the AC50 turn out when `O=C(Cc1ccccc1)N/N=C\c1ccc(Br)o1` was run?
A: The AC50 was 10 µM (active).

Q: Which AC50 does the source give for `CC1CCCC(C)N1C(=O)c1ccccc1Nc1ccc(SC(F)F)cc1` (stereo not drawn) here?
A: Its AC50 is 1.12 µM (active).

Q: With `C#CCCCO/N=C1/C[C@@H](O)[C@@H](O)[C@@H]2[C@@H]3C(=O)N(C[C@@H]4CCCO4)C(=O)[C@H]3CC[C@H]12` as the molecule, how does the activity, negative = inhibition read?
A: The activity, negative = inhibition was -15.3% [at 11.4 µM] (inactive).

Q: For `O=C(O)CN1CCN(Cc2ccc(F)cc2Cl)C1=O`, which AC50 is on record?
A: The AC50 was 5.01 µM (active).

Q: With `COc1ccc(S(=O)(=O)N2CCc3ccccc3C2)cc1OC` as the molecule, how does the AC50 read?
A: Its AC50 is 0.447 µM (active).

Q: With `CCOc1ccc2ccccc2c1C(=O)N[C@@H]1C(=O)N2[C@@H]1SC(C)(C)[C@@H]2C(=O)O` as the molecule, how does the AC50 read?
A: The AC50 was “inactive”.

Q: Which “activity, negative = inhibition” value does the source give for `COCCn1c(=O)cnc2cnc(Nc3ccccc3)nc21` here?
A: Its value is -14.5% (inactive).

Q: `Cc1ccccc1OCC(=O)OC1CCN(C)CC1` was tested. Which “activity, negative = inhibition” value did it give?
A: The value was 12.3% (inactive).

Q: With `CCS(=O)(=O)N1CCC(C(=O)NCCCN2CCCC2)CC1` as the molecule, how does the “activity, negative = inhibition” value read?
A: Its value is -1.56% (inactive).

Q: Which “activity, negative = inhibition” value does the source give for `CC(C)Nc1cc(C(F)(F)F)nc(-c2ccccn2)n1` here?
A: Its value is -40.7% (inactive).

Q: Which AC50 does the source give for `Fc1ccc(Nc2ccnc(-c3ccc4c(c3)OCO4)n2)cc1` here?
A: The AC50 was 2 µM (active).

Q: With `NNC(=O)Cc1cccnc1` as the molecule, how does the activity, negative = inhibition read?
A: Its activity, negative = inhibition is 7.22% [at 11.4 µM] (inactive).

Q: With `Cc1cnn(-c2cc(N/N=C/c3ccccc3)ncn2)c1` as the molecule, how does the “activity, negative = inhibition” value read?
A: The value was 21.7% (inactive).

Q: How did the activity, negative = inhibition turn out when `Cc1ccc(S(=O)(=O)N[C@H]2COC(=O)[C@@H](Cc3ccccc3)NC(=O)[C@@H](C)COC(=O)C/C=C\[C@@H]2C)cc1` was run?
A: The activity, negative = inhibition was 32% [at 11.4 µM] (inactive).

Q: With `CS(=O)(=O)Nc1cccc(-c2nc(Nc3ccncc3)c3ccccc3n2)c1` as the molecule, how does the AC50 read?
A: The AC50 was 5.01 µM (active).

Q: Which “activity, negative = inhibition” value does the source give for `COCCNc1nc(-c2ccc(C(=O)N(C)C)cc2)nc2ccccc12` here?
A: The value was -11.3% (inactive).

Q: How did the AC50 turn out when `Cc1cc(C)c(S(=O)(=O)Nc2ccccc2C(F)(F)F)c(C)c1` was run?
A: Its AC50 is 0.1 µM (active).

Q: How did the AC50 turn out when `COc1ccccc1C(=O)N/C(=C/c1ccc(Br)cc1)C(=O)NCC(=O)O` was run?
A: The AC50 was 25.1 µM (active).

Q: `FC(F)(F)c1ccccc1-c1nc(NCc2cccnc2)c2ccccc2n1` was tested. Which AC50 did it give?
A: The AC50 was 3.98 µM (active).

Q: For `Cc1cc(Nc2ccccc2)nc(N)n1`, which AC50 is on record?
A: The AC50 was “inactive”.

Q: For `COc1cccc(/C=N/NC(=O)c2cc(-c3cccn3C)n[nH]2)c1`, which AC50 is on record?
A: The AC50 was 15.8 µM (active).

Q: For `Cn1nc(C(F)(F)F)c(C(=O)Nc2ccc(F)cc2F)c1Sc1ccc(C(F)(F)F)cc1`, which AC50 is on record?
A: The AC50 was 0.631 µM (active).

Q: With `C=CC[C@@H]1C=C[C@@H](O/N=C\C[C@@H]2C=C[C@H](OC(C)=O)[C@H](COC(C)=O)O2)[C@@H](CO)O1` as the molecule, how does the activity, negative = inhibition read?
A: Its activity, negative = inhibition is 17.2% [at 11.4 µM] (inactive).

Q: How did the “activity, negative = inhibition” value turn out when `COC(=O)c1nnn(Cc2ccccc2)c1N` was run?
A: The value was 3.49% (inactive).

Q: How did the AC50 turn out when `Cc1cc(OCCn2cc(/C(N)=N/O)c3ccccc32)ccc1Cl` was run?
A: The AC50 was 0.708 µM (active).

Q: `CCNc1ncc2nc(C)c(=O)n(C[C@H]3CCCO3)c2n1` was tested. Which “activity, negative = inhibition” value did it give?
A: The value was 4.63% (inactive).

Q: For `CN(C)c1ncnc2ccc(-c3ccccc3C#N)cc12`, which “activity, negative = inhibition” value is on record?
A: The value was -19.8% (inactive).

Q: Which activity, negative = inhibition does the source give for `CO[C@H]1COC(=O)C/C=C\[C@H](C)COC(=O)[C@@H](C)NC(=O)C/C=C\[C@@H]1C` here?
A: The activity, negative = inhibition was -31.5% [at 11.4 µM] (inactive).

Q: How did the “activity, negative = inhibition” value turn out when `C[C@H]1CCCC=CC2C[C@H](OC(=O)CN(C)C)C[C@@H]2[C@@H](O)/C=C\C(=O)O1` (stereo partly drawn) was run?
A: Its value is 8.1% [at 11.4 µM] (inactive).

Q: `Cc1ccc2c(CC(=O)OCc3cc(=O)n4c(n3)sc3ccccc34)coc2c1` was tested. Which AC50 did it give?
A: Its AC50 is 7.08 µM (active).

Q: With `Cc1noc(C)c1C(=O)N1CCC2(CCCN(C(=O)Nc3cccc(F)c3)C2)CC1` as the molecule, how does the “activity, negative = inhibition” value read?
A: Its value is -29.5% (inactive).

Q: With `C=C1C=C(Br)C2(OCCCO2)[C@H]2OC12` (stereo partly drawn) as the molecule, how does the activity, negative = inhibition read?
A: The activity, negative = inhibition was 18% [at 11.4 µM] (inactive).

Q: For `Cc1ccc(CNCC(O)(c2ccc(F)cc2)c2ccc(F)cc2)cc1`, which AC50 is on record?
A: The AC50 was 11.2 µM (active).

Q: How did the “activity, negative = inhibition” value turn out when `CCCC[C@@H]1CN2[C@H](c3ccc(Br)cc3)[C@@H](C)CC[C@H]2C(=O)O1` was run?
A: Its value is -43.3% [at 11.4 µM] (inactive).

Q: How did the “activity, negative = inhibition” value turn out when `C[C@@]12CCC(=O)C=C1CC[C@@H]1[C@@H]2[C@H](O)C[C@]2(C)[C@@H]1CC[C@]2(O)C(=O)COC(=O)CCC(=O)O` was run?
A: Its value is 35.7% (inactive).

Q: How did the AC50 turn out when `CCOC(=O)c1ccc(S(=O)(=O)Nc2ccc3cn[nH]c3c2)cc1` was run?
A: The AC50 was 3.16 µM (active).

Q: `CC1CCN(C(=O)c2ccc(COc3ccccc3Cl)o2)CC1` was tested. Which AC50 did it give?
A: The AC50 was 8.91 µM (active).

Q: For `c1ccc2sc(NC3=NCN(C4CCCCCC4)CN3)nc2c1`, which AC50 is on record?
A: The AC50 was 1.12 µM (active).

Q: How did the activity, negative = inhibition turn out when `c1c[nH]c(CN2CCOCC2)n1` was run?
A: The activity, negative = inhibition was -4.4% [at 11.4 µM] (inactive).

Q: With `CC(=O)OC[C@@H]1O[C@H](CCO/N=C(\C)CCN2CCc3nc(-c4ccccc4)c(-c4ccccc4)cc3C2)C=C[C@@H]1OC(C)=O` as the molecule, how does the activity, negative = inhibition read?
A: Its activity, negative = inhibition is -28.2% [at 11.4 µM] (inactive).

Q: Which “activity, negative = inhibition” value does the source give for `COc1cccc(Nc2ncc3nc(-c4cc(F)cc(F)c4)c(=O)n(CCC#N)c3n2)c1` here?
A: The value was -0.627% (inactive).

Q: With `CN(C)CCCn1c2ccccc2c2cnccc21` as the molecule, how does the activity, negative = inhibition read?
A: The activity, negative = inhibition was 26.7% [at 11.4 µM] (inactive).
